# Experimental data: PubChem BioAssay AID934 (National Center for Advancing Translational Sciences (NCATS), 2007)
# Records with an inconclusive call do not appear. Entries that show only a call come without a potency. The source made the active and inactive calls. Calls follow the shape of the dose curve; as a rule, active = well fitted activation curve with a large enough effect; inconclusive = small, poorly fitted or top-dose-only effect; inactive = flat fitted curve, though single readings scatter.
# Assay: Parental Cell Counter Screen for Stat Signaling Pathway Assay
# Settings: ME-180 (cervical carcinoma) parental cells, blue fluorescence artefact counter-screen; series mostly up to 38.3 µM
# From the text: NIH Molecular Libraries Screening Centers Network [MLSCN] NIH Chemical Genomics Center [NCGC] MLSCN Grant: None NCGC Assay Overview: This assay is a counter screen for the Stat signaling pathway assay (PubChem AID 446). The Stat assay is cell-based and measures Interleukin 6 (IL-6) mediated modulation of a beta-lactamase reporter gene controlled by a STAT inducible element (SIE-bla cells, Invitrogen). IL-6 is a cytokine that signals via the JAK/STAT pathway and is implicated in cancer and inflammation. […] Compounds active in the parental ME-180 cells are likely fluorescent.
# NCGC Assay Protocol Summary: Cells were trypsinized, washed in assay medium (AM, OPTI MEM with 0.5% fetal bovine serum, 0.1 mM nonessential amino acids, 1 mM sodium pyruvate, 10mM HEPES pH 7.3, 100U/ml penicillin, and 100 ug/ml streptomycin) and suspended at […] in AM. Approximately 2500 cells in 5 uL/well was dispensed into 1536-well plates and the cells were incubated overnight at 37 C. 23 nL of compound were delivered by a pin tool and 1 uL of IL-6 (40 pM final concentration in AM) was added. After plates were incubated at 37 C for 5 hrs, 1uL of detector mix (LiveBLAzerTM, Invitrogen) was added, the plates incubated at room temperature for 2.5 hrs, and fluorescence intensity at 460 and 530 nm emissions was measured at 405 nm excitation by an Envision (Perkin Elmer).
row,Compound,Potency
1,COC(=O)C(O)(c1ccc(NC(=O)c2ccco2)c(OC)c1)C(F)(F)F (stereo not given),0.0063 µM (active)
2,COc1ccc2c3c([nH]c2c1)C(C)=NCC3,12.6 µM (active)
3,CN(N=O)c1ccc(O)c(O)c1,inactive
4,COc1cccc2c1C(=O)c1c(O)c3c(c(O)c1C2=O)C[C@](O)(/C(C)=N\O)C[C@@H]3O[C@H]1C[C@H](N)[C@@H](O)[C@H](C)O1,inactive
5,COC1=C(C)C(=O)c2c(c(COC(N)=O)c3n2C[C@@H]2[C@@H]3N2C)C1=O (stereo not given in full),12.6 µM (active)
6,CCn1cnc2c(Nc3cccc(Cl)c3)nc(N[C@@H]3CCCC[C@H]3N)nc21,inactive
7,O=c1ccc2cc(O[C@H]3O[C@@H](CO)[C@@H](O)[C@@H](O)[C@@H]3O)c(O)cc2o1,15.8 µM (active)
8,c1ccc2c(c1)[I+]c1ccccc1-2,inactive
9,Cc1c2ccncc2c(C)c2c1[nH]c1ccccc12,15.8 µM (active)
10,CC[C@]1(O)C(=O)OCc2c1cc1n(c2=O)Cc2cc3ccccc3nc2-1,inactive
